# Source: ChEMBL document CHEMBL3988442, “University of Dundee, Small-Polar-MMV Screening Library” (2021)
# Where “and” joins values, the source holds several entries; their conditions need not be identical. Equal entries are not always repeated. The campaign covered roughly 53,000 compounds. About 900 (1.7%) showed an effect of 50% or more. This excerpt belongs to a sample that is enriched for strong results.
# System: Mycobacterium tuberculosis
# Assay: Cornell - Phenotypic assay to identify agents that inhibit growth of Mycobacterium tuberculosis
# Format: functional
# Set-up: scale not given: direction of the effect not stated beside the values
SMILES,Percent Effect (10 mM; 10000 µM) [%],"Percent Effect (10 mM, 10 mM as filed; unlikely as a test dose)"
CNC(=O)C1(C)CN(Cc2cn(C)c3ccc(F)cc23)CCO1 (stereo unspecified),75.75,
Fc1cnc(N2CCC3(CC2)CC(OCc2cccnc2)CO3)nc1.O=C(O)C(F)(F)F.O=C(O)C(F)(F)F (stereo unspecified),8.704,
CCc1noc(C(C)N2CCN(CC(C)C)CC2)n1 (stereo unspecified),-14.43,
O=C(Nc1cccc(OCc2cccc(F)c2)c1)C1COCCO1 (stereo unspecified),108,
CCNC(=O)N1CCc2ccc(NC(=O)C(C)c3ccsc3)cc21 (stereo unspecified),-7.199,
Cn1nccc1-c1cncc(C2CCCN(S(C)(=O)=O)C2)n1 (stereo unspecified),20.84,
Cc1cccc(NC(=O)C2CC(=O)n3cnnc3S2)c1 (stereo unspecified),107.8,
Cc1nc2ccnn2c(C)c1CCC(=O)N1CCN2CCCCC2C1 (stereo unspecified),-1.576,
CC(C)(NC(=O)c1coc(COc2cccc(F)c2)n1)C(N)=O,8.84,
CNCC(=O)N1CCC(c2cccc(Oc3ccccc3)n2)CC1,5.467,
CSc1cccc(CNC(=O)[C@H]2CNC[C@@H](C(=O)N3CCOCC3)C2)c1,-25.42,
CC(=O)N1CCO[C@@H]2CN(S(=O)(=O)c3ccc(C)cc3)CC[C@@H]2C1,-25.36,
CCc1cnc(CN(C)C2CCN(CC3CCN(C(C)=O)CC3)C2)o1 (stereo unspecified),6.622,
CCC(CO)NCc1ccc(-c2ccc(F)c(Cl)c2)o1.Cl (stereo unspecified),48.48,
CN(C)[C@H]1CCCCN(C(=O)c2cccc(N3CCS(=O)(=O)CC3)c2)C1,-27.17,
COc1cc(C)c(S(=O)(=O)CC(=O)N(C)C(C)C)cc1OC,1.501,
Cc1cc(CN(C)C(=O)C2CC(=O)N(Cc3cccnc3)C2)on1 (stereo unspecified),14.11,
COCC1CCN(c2nc(C(C)(C)C)nc3c2cnn3C)C1 (stereo unspecified),57.26,
O=C(Cn1cc(Cl)cn1)NCCN1CCC(O)(c2ccc(F)cc2)CC1,36.23,
Cc1ccccc1C(=O)N1CC[C@H](O)[C@@H](N2CCOCC2)CC1,45.8,
CCc1c(C)nc(-n2nc(-c3cccs3)cc2N)[nH]c1=O,106.9,
Cc1ccc(-c2nc(CC(=O)NCC3CCOC3)cs2)o1 (stereo unspecified),19.26,

SMILES,Percent Effect (10 mM; 10000 µM) [%],"Percent Effect (10 mM, 10 mM as filed; unlikely as a test dose)"
Cc1cc(C(F)(F)F)nn1CCCNC(=O)C1CCCO1 (stereo unspecified),-51.46,
CCOc1ccc(C(C)Nc2ncnc3c2CCNC3)cc1OCC (stereo unspecified),51.31,
CCC1CCCCN1C(=O)Cn1nc(-c2cc(C)oc2C)cc(N)c1=O (stereo unspecified),52.47,
Cc1ccc(-c2cc(C(=O)NC(C)C(=O)N3CCCCC3)on2)cc1 (stereo unspecified),17.57,
CC1c2ncc(COCC3CC3)n2CCN1C(=O)c1ccnn1C (stereo unspecified),18.95,
CCOC(=O)CC(c1cccc(OC)c1OC)c1c(C)[nH][nH]c1=O (stereo unspecified),,39.38% and 50.02%
Cc1ccc(Br)cc1NC(=O)NCC(O)CO (stereo unspecified),-28.33,
CC(C)COC(=O)N1CCCN(C(C)c2nc(C(C)C)no2)CC1 (stereo unspecified),10.17,
Cc1nn(C)c(C)c1C1CCCN1CCCC#N (stereo unspecified),-3.092,
O=C(Nc1ccccc1OC1CCOC1)c1[nH]nc2c1CCCC2 (stereo unspecified),80.23,
OCCN1CCCC(c2cccc(-c3ccccc3F)n2)C1 (stereo unspecified),-3.425,
Cc1cc(NCCNS(=O)(=O)c2cn(C)nc2C)c2ccccc2n1,11.79,
CCCc1nc(N2CCN(CC)CC2)c2c(n1)c(C)nn2CC,19.74,
O=C(C1CCCO1)N1C[C@@H]2CCN(c3cnccn3)C[C@@H]2C1.O=C(O)C(F)(F)F (stereo partly specified),30.53,
CCOc1ccccc1C(=O)NCCC(O)c1ccoc1 (stereo unspecified),22.79,
CCOC(=O)C(C)NC(=O)CCc1ccc(F)cc1 (stereo unspecified),12.11,
CCc1c(O)nc(SCC(=O)c2ccccc2)n(-c2ccccc2)c1=O,13.57,
CS(=O)(=O)N1CCC(CNc2cc(Cl)ccc2C#N)CC1,-6.261,
Cc1csc(CN2CC[C@H]3C[C@@H](c4nnc(C)[nH]4)O[C@@H]3C2)n1,-4.039,
O=c1[nH]c(CCN2CCCC(Cn3cncn3)C2)nc2ccccc12 (stereo unspecified),33.45,
O=S(=O)(Nc1cnc(N2CCOCC2)nc1)c1ccc(Cl)cc1,-17.06,
O=C(NCCN1CCOCC1)Nc1cnc2cc(Cl)ccc2c1O,-4.322,

SMILES,Percent Effect (10 mM; 10000 µM) [%],"Percent Effect (10 mM, 10 mM as filed; unlikely as a test dose)"
CNC(=O)C1CN(C)CCN(C(=O)CCn2nnc3ccccc32)C1 (stereo unspecified),37.61,
CCC1CCCCN1C(=O)Cn1nc(-c2ccc(C)s2)cc(N)c1=O (stereo unspecified),45.47,
Cc1oncc1C(=O)N1CCC2(CC1)CC(N1CCOCC1)C2.O=C(O)C(F)(F)F,14.16,
COC1CCN(S(=O)(=O)NCC2COc3ccccc3C2)CC1 (stereo unspecified),23.14,
CC(C)(C)c1n[nH]cc1CNCC1CCN(C2CC2)C1.Cl (stereo unspecified),94.59,
Cc1nc(N2CCCC2)nc2c1CCN(Cc1nccn1C)CC2.O=C(O)C(F)(F)F,0.1901,
O=C(O)C1CN(c2cccc(F)c2)CCO1 (stereo unspecified),-11.48,
Cc1cc(C[C@@H]2COC[C@H]2NCc2ccc(C)c(C)c2)on1.O=C(O)CC(O)(CC(=O)O)C(=O)O,-9.136,
OC1CCN(Cc2cc3c(cc2Br)OCCO3)CC1,5.885,
N#Cc1ncn(CCC(=O)Nc2cccc(Cl)c2)n1,68.3,
Cc1cnc(-c2nc(NC3CCCC3)ncc2-c2onc(C)c2C)cn1,7.273,
NC(=O)C1CCCN1C(=O)c1cc(C2CC2)nc2ccc(F)cc12 (stereo unspecified),-27.79,
CCOc1ccccc1-n1c(C2CC(=O)N(C)C2)n[nH]c1=O (stereo unspecified),-16.7,
O=C(c1ccoc1)N1CCCn2cnc(COCC3CC3)c2C1,7.498,
CCOc1ccccc1CNC(=O)c1cnn(CC)c1C(F)(F)F,4.777,
NC(=O)C1=NN2C(=NS(=O)(=O)c3ccccc32)N1,18.26,
COc1cccc(Cn2ncnc2CCSC)c1,21.64,
CCc1cc(=O)n(CC(=O)N2CCCC2)c(-c2ccc(F)cc2)n1,28.21,
COc1cccc(NC(=O)C2CC(=O)n3cnnc3S2)c1 (stereo unspecified),106.8,
Cc1ccc(CSc2nc(N)cc(NCCS(=O)(=O)N(C)C)n2)cc1,52.28,
CCOC(=O)N1CCNC(c2cccs2)C1 (stereo unspecified),-4.593,
Cc1nn(CC(=O)N2CCN(c3ccncc3)CC2)c(C)c1Cl,1.786,
